From PubChem BioAssay (NCATS)
Inconclusive results are not listed. The source made the active and inactive calls. The call rests on the fitted dose curve; in most records, active means well fitted inhibition curve with a large enough effect; inconclusive means small, poorly fitted or top-dose-only effect; inactive means flat fitted curve, though single readings scatter.

How the values were obtained:
Test in all cases: Cytotoxic Profiling of Annotated Libraries Using Quantitative High-Throughput Screening (AID 1296008); further: nearly all actives have a fitted effect of over 60% in size
Conditions in all cases: Five cell lines viability, CellTiter-Glo ATP luminescence, 48-72 h; max response: stronger effect = lower value
CRL-7250 = normal cell line; tested on: CRL-7250
Outline: (§1)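 Compounds were pin-transferred onto cells and incubated 48 or 72 hr at 37 degree Celsius, 95% humidity. CellTiter-Glo was added, plates sat 10 min at room temperature, then ATP-coupled luminescence was imaged as the viability read-out.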

HEK293 = tested on: HEK293
Outline: as §1

HaCat = tested on: HaCat
Outline: as §1

KB-3-1 = tested on: KB-3-1
Outline: as §1

NIH3T3 = tested on: NIH3T3
Outline: as §1

Measured: max response
On the % scale 0 is the no-effect control and ±100 the full control effect.

C/C=C(\C)C(=O)OC1CC2C(CC=C3CC(OC4CC(OC)C(OC5CC(OC)C(OC6CC(OC)C(OC7CC(OC)C(OC8CC(OC)C(OC9OC(CO)C(O)C(O)C9O)C(C)O8)C(C)O7)C(C)O6)C(C)O5)C(C)O4)CCC32C)C2(O)CCC(C(C)=O)C12C (stereo not given)
inactive: CRL-7250 | HEK293 -12.4% | HaCat | KB-3-1 8.92% | NIH3T3

CC(C)=CCc1cc(O[C@@H]2O[C@H](CO[C@@H]3OC[C@](O)(CO)[C@H]3O)[C@@H](O)[C@H](O)[C@H]2O)ccc1O
inactive: CRL-7250 -4.68% | HEK293 1.91% | HaCat | KB-3-1 | NIH3T3

COC(=O)C1=COC(O[C@@H]2O[C@H](CO)[C@@H](O)[C@H](O)[C@H]2O)C2C(C)C(=O)CC12 (stereo not given in full)
inactive: CRL-7250 -2.22% | HEK293 -2% | HaCat -11.3% | KB-3-1 2.31% | NIH3T3

COc1cc(C(=O)OCC2=CCC3C(C(=O)O)=COC(O[C@@H]4O[C@H](CO)[C@@H](O)[C@H](O)[C@H]4O)C23)ccc1O (stereo not given in full)
inactive: CRL-7250 -2.16% | HEK293 -8.64% | HaCat | KB-3-1 | NIH3T3

C=C(C(=O)O)[C@@H]1CC[C@@]2(C)CC[C@@H](O)C(=C)C2C1 (stereo not given in full)
inactive: CRL-7250 4.71% | HEK293 -1.36% | HaCat -0.0078% | KB-3-1 -6.38% | NIH3T3

Cc1[nH]c2ccccc2c1CC(=O)N[C@@H](Cc1ccccc1)C(=O)N(C)c1ccccc1
inactive: CRL-7250 -9.69% | HEK293 -12.5% | HaCat | KB-3-1 | NIH3T3 -0.277%
